# aSyn UTR act – Activators via SNCA 5'UTR binding, MLPCN; alpha-synuclein 5'UTR reporter, activators screen; activity score, % (tested at 7.5 µM), hits read low; actives 7.1% (n = 300,000); in the data active means activity score below about -60%
# * marks the source's active call; other numbers are inactive results. The list is a sample of the results.
SMILES,aSyn UTR act
O=C(/C=C/c1ccc2c(c1)OCO2)Nc1nc2ccc(F)cc2s1,-110*
N#Cc1c(NC(=O)c2ccncc2)sc2c1CCC2,-66*
COc1ccc(-n2c(C)cc(-c3cn4cccc(C)c4n3)c2C)cc1,-79*
Cc1cccc(C(=O)NC(=O)Nc2c(C)cc(C)nc2C)c1,-147*
O=C(NNC(=S)Nc1ccccc1)c1ccc(O)cc1,-131*
S=C(Nc1ccccc1)Nc1nccs1,-177*
C(=N\Nc1ccccc1)/c1ccc(N2CCOCC2)cc1,-154*
CC(/C=N/NC(=O)c1cccnc1)=C\c1ccco1,-103*
CC(=O)Nc1nc(-c2ccc3c(c2)CCN3S(C)(=O)=O)cs1,-207*
Cc1cnc(NC(=O)c2cccs2)s1,-82*
Cc1cc(C2=NNC(=NC3CC3)SC2)c(C)n1-c1ccccc1F,99
COc1ccc2c(c1)Cc1sc(NC(=O)c3ccco3)nc1-2,-265*
Cc1occc1C(=O)Nc1cccc2ccccc12,-172*
COc1ccc(C(C(=O)NC2CCCCC2)N(C(=O)CCl)c2cccc(Cl)c2)cc1 (stereo unspecified),-74*
CC(=O)c1cnc(Nc2cccc(C)c2)s1,-137*
O=C(CCc1nc2ccccc2s1)OCC(=O)c1ccccc1,-100*
COc1ccc(Nc2nc(-c3ccc(OC)cc3)cs2)cc1,-106*
COc1ccc(C(=O)NC(=O)Nc2ncccc2C)cc1,-139*
CN1C(=O)NC(c2ccc(O)cc2)C(C(=O)c2cccs2)C1(O)C(F)(F)F (stereo unspecified),-100*
Cc1ccc(NC(=S)Nc2cccc3ccccc23)cc1,-65*
CC(CC(=O)Nc1ccc2c(c1)OCO2)c1ccccc1 (stereo unspecified),-92*
CCc1nonc1NC(=O)c1oc2ccc(C)cc2c1C,-112*
COc1ccc(C(=O)Nc2ccc3ccccc3c2)cc1OC,-176*
Cc1cccc(N=c2oc3cc(O)ccc3cc2C(N)=O)c1,-77*
COc1ccc(/C(N)=N/OC(=O)COc2ccccc2Cl)cc1,-141*
SMILES,aSyn UTR act
Cc1ccc(CNC(=O)c2ccc([N+](=O)[O-])o2)cc1,-70*
COc1ccc(-c2nnc(NC(=O)c3ccc(S(=O)(=O)N4CCCc5ccccc54)cc3)o2)cc1,69
O=C(Nc1ccc2ccccc2c1)c1ccc(NS(=O)(=O)c2ccc(Br)s2)cc1,-102*
COc1ccc2cc(C(=O)/C=C/c3cc(OC)c(OC)c(OC)c3)ccc2c1,-62*
COc1ccc(-c2csc(C)n2)cc1,-100*
CC(Oc1ccc(Cl)cc1Cl)c1nc(-c2ccc(NC(=O)c3cccnc3)cc2)no1 (stereo unspecified),92
N/C(=N\OC(=O)c1cccc(Br)c1)c1ccccn1,72
O=C(CCc1ccccc1)Nc1ccccc1[N+](=O)[O-],-83*
COCCN=C1Sc2nc3ccc(C)cc3cc2CN1Cc1ccco1,-68*
O=c1[nH]c2ccccc2nc1/C=C/c1ccc(F)cc1,-139*
Cc1ccc(OCC(=O)Nc2sc3c(c2C#N)CCC3)cc1,-99*
CCc1ccc(/C=N\NC(=O)c2ccc(Br)o2)s1,-167*
CC1CCc2nc3sc4c(c3c(N)c2C1)CCCC4 (stereo unspecified),-132*
CCOC(=O)N1CCN(C(=O)c2cc(COc3c(F)cccc3F)on2)CC1,-151*
COc1cccc(Nc2nc(-c3ccc4c(c3)OCCO4)cs2)c1,-227*
COC(=O)[C@@H]1CCCN1C(=O)CCc1nnc(CCC2CCCCC2)o1,-116*
Cc1ccc(S(=O)(=O)N2CCCCC2CCNC(=O)C(=O)Nc2ccccc2F)cc1 (stereo unspecified),-148*
Cc1nc(N)sc1-c1csc(Nc2ncccn2)n1,-136*
Cc1ccc2nc3sc(C(=O)N4CCCc5ccccc54)c(N)c3cc2c1,-158*
O=C(/C=C/c1cccc(O)c1)c1ccc(N2CCOCC2)cc1,-182*
COC(=O)c1ccsc1NC(=O)c1ccc2c(c1)OCCO2,-97*
CN(C)c1ccc(NC(=S)c2ccccn2)cc1,97
O=C(CCCc1ccccc1)Nc1ccccc1[N+](=O)[O-],-112*
COc1ccc2cc(C(=O)NCCc3ccccc3)[nH]c2c1,-172*
CCCOc1ncnc2c1[nH]c1ccc(C)cc12,-92*
SMILES,aSyn UTR act
CCOC(=O)c1sc2nc(CSc3ccccc3)nc(N3CCCN(C)CC3)c2c1C,78
COc1cc(C(=O)Nc2ccc(N(C)C)cc2)cc(OC)c1OC,-99*
Cc1ccc2ncc(NC(=O)c3ccc(F)cc3)c(=O)n2c1,-139*
NC(=O)[C@@H]1CCCN1C(=O)c1ccc2oc(CCc3ccccc3)nc2c1,-63*
Oc1ccc(/C=C/c2ccnc3ccccc23)cc1,-112*
Cc1noc(C(=O)Nc2sc3c(c2C#N)CCC3)c1Cl,-67*
O=C(c1nc2ccccc2[nH]1)c1ccccc1[N+](=O)[O-],-74*
COCCCNC(=S)NNC(=S)Nc1ccccc1,-65*
O=C(Cn1cnc2ccc(Cl)cc2c1=O)c1cccs1,-136*
CC(=O)Nc1ccc(/C=C/c2nc3ccccc3[nH]c2=O)cc1,-83*
COc1cccc(-c2nnc(N(C)C(=O)C3CCOC3)s2)c1 (stereo unspecified),-71*
O=c1c(C=NCc2ccccc2)c(NCc2ccccc2)nc2ccccn12,-66*
O=C(Nc1cccc(-c2nc3cc(Cl)ccc3o2)c1)C1CCCO1 (stereo unspecified),-72*
O=c1c2ccc(Cl)cc2nc(-c2cccc(C(F)(F)F)c2)n1O,78
CCn1c(O)c(C=Nc2ccccc2)sc1=O,-101*
COc1ccc(OCc2cc(C(=O)NCc3nc(C)cs3)no2)c(Cl)c1,-94*
c1ccc(CCNc2nc(-c3cccnc3)cs2)cc1,-129*
COc1ccc(C2Nc3ccccc3C(=O)N2c2ccc(C)cc2)cc1Cn1nnc2ccccc21 (stereo unspecified),-122*
CCOC(=O)c1cnc2c(ccc3ccccc32)c1Cl,-87*
COc1cccc(C(=O)Nc2ccc(F)c(F)c2F)c1,-170*
CCc1cc(C(=O)NNC(=S)Nc2cccc(C)c2)cs1,-130*
N#Cc1c(NC(=O)CCCC(=O)O)sc2c1CCCCC2,90
COc1cc(OC)cc(C(=O)Nc2nc3ccc(S(C)(=O)=O)cc3s2)c1,-149*
Cc1cccc(NC(=O)c2cnc3sccn3c2=O)n1,-116*
CCOc1ccc(-c2csc3nc[nH]c(=O)c23)cc1,-154*
SMILES,aSyn UTR act
Cc1ccc2c(CN(C)Cc3cccc(F)c3)cc(=O)oc2c1,-124*
CN(C)c1ccc(C(=O)N/N=C/c2ccccn2)cc1,-85*
CCCNC(=O)c1ccccc1NC(=O)c1ccc2c(c1)NC(=O)C(C)S2 (stereo unspecified),-96*
O=C(Nc1cc([N+](=O)[O-])ccc1F)c1cccs1,-70*
Cc1cccc(NC(=S)NC(=O)c2ccco2)c1C,-94*
CCSc1nnc(NC(=O)C2Cc3ccccc3CN2S(=O)(=O)CC)s1 (stereo unspecified),-88*
Cc1sc2c(c1C)C(=O)NC(c1ccccc1F)N2 (stereo unspecified),-115*
COc1cc(OC)c2c(c1)O/C(=C\c1ccccc1)C2=O,-154*
CC(C)CCNC(=O)c1ccccc1NC(=O)C1=CSCCO1,-119*
O=C(OCc1nc2ccccc2s1)c1cccs1,-197*
O=C(CCN1C(=O)/C(=C/c2ccc(F)cc2)SC1=S)NC1C=CS(=O)(=O)C1 (stereo unspecified),-73*
CCC(=O)NC(c1ccc(OC)c(OC)c1)c1cc(Cl)c2cccnc2c1O (stereo unspecified),111
COCCCNC(=O)Cn1nnc(-c2ccc(NC(=O)c3ccccc3F)cc2)n1,-95*
O=C(Oc1ccc2c(c1)OCO2)c1ccc(F)cc1Cl,-176*
Cc1ccc(NC2=C/C(=N\S(=O)(=O)c3cccs3)c3ccccc3C2=O)c(C)c1,118

# Screening data (PubChem BioAssay)
